Source: PubChem BioAssay (EPA / NIEHS)
Several values for one entry are separate records, joined by “and”; a condition that tells them apart may be missing. Identical values can stand only once. Records with an inconclusive call do not appear. A structure can be active in one record and inactive in another. Activity calls are given as the source filed them. The calls were made as follows, unless noted: active = hit-call score of the fitted dose curve at least 0.9, where 1 is the maximum; inactive = score below 0.9.

Columns and labels:
[1] = molecular target: Bile acid receptor (Homo sapiens) (UniProt Q96RI1); test: ATG_FXR_TRANS: Attagene TRANS-FACTORIAL HepG2 Assay for Farnesoid X Receptor (FXR) (AID 2282979; active = hit-call score of the fitted dose curve at least 0.9, where 1 is the maximum;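 also: hits raise reporter mRNA above DMSO so AC50 marks FXR activation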); conditions: HepG2 Attagene TRANS FXR-GAL4 reporter transcription
Chain of Bile acid receptor (Homo sapiens) (Q96RI1 whole entry, looked up, the tested form may be a part): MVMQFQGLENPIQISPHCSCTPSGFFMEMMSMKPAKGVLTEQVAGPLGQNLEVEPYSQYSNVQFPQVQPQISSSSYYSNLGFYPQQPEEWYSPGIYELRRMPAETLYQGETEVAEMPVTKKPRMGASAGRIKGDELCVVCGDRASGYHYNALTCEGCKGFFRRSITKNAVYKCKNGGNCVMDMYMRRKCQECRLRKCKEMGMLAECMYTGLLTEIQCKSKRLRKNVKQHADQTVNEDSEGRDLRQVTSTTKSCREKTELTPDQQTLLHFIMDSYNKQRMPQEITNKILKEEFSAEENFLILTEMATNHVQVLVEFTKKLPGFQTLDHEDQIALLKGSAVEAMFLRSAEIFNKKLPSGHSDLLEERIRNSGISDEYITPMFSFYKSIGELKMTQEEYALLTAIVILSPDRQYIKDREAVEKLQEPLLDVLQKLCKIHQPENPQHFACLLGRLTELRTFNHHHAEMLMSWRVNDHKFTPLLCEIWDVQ
In short: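 HepG2 cells were transiently transfected with GAL4-UAS reporters driven by chimeric NR-Gal4 proteins and dosed for 24 h. Reporter mRNA was quantified by RT-PCR, fluorescent labelling, HpaI digestion and capillary electrophoresis, with gain of signal scored versus DMSO.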

[2] = molecular target: Oxysterols receptor LXR-alpha (Homo sapiens) (UniProt Q13133); test: ATG_LXRa_TRANS: Attagene TRANS-FACTORIAL HepG2 Assay for human Liver X Receptor alpha (LXRa) (AID 2282980; active = hit-call score of the fitted dose curve at least 0.9, where 1 is the maximum); conditions: HepG2 Attagene TRANS reporter, LXRa transactivation
Chain of Oxysterols receptor LXR-alpha (Homo sapiens) (Q13133 whole entry, looked up, the tested form may be a part): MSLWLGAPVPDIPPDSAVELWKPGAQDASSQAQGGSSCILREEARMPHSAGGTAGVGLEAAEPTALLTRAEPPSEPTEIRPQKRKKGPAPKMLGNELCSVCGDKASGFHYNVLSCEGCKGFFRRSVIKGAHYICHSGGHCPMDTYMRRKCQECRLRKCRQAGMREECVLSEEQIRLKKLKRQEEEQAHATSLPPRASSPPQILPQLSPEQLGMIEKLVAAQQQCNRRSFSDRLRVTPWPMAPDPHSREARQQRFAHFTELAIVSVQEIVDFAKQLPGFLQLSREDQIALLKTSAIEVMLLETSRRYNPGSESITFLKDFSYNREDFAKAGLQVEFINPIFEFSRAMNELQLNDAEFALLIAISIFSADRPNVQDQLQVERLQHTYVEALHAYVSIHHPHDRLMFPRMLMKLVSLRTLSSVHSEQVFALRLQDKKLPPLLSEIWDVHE
In short: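 HepG2 cells transiently transfected with GAL4-UAS reporter units for chimeric NR-Gal4 proteins, exposed to chemicals for 24 h. Reporter mRNA quantified by RT-PCR and capillary electrophoresis; gain of signal fitted relative to DMSO.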

[3] = molecular target: Oxysterols receptor LXR-beta (Homo sapiens) (UniProt P55055); test: ATG_LXRb_TRANS: Attagene TRANS-FACTORIAL HepG2 Assay for human Liver X Receptor beta (LXRb) (AID 2282981; active = hit-call score of the fitted dose curve at least 0.9, where 1 is the maximum); conditions: HepG2 Attagene TRANS GAL4-LXRb reporter, mRNA
Chain of Oxysterols receptor LXR-beta (Homo sapiens) (P55055 whole entry, looked up, the tested form may be a part): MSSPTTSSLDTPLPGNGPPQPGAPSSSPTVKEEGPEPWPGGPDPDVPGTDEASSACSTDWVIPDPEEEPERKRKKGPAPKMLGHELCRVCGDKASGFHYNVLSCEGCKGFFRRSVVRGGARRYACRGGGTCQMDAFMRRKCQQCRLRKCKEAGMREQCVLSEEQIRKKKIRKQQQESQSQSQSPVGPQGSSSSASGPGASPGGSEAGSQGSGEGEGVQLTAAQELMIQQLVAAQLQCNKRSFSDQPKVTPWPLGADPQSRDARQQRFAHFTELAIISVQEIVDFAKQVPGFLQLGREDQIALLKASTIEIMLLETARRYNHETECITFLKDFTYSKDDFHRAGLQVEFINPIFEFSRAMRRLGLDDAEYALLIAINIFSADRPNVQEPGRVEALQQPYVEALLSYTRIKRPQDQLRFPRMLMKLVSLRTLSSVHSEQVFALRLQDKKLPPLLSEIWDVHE
In short: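 Liver-derived HepG2 cells transfected with Gal4-responsive reporters were dosed for 24 h. Activation was scored as rise in reporter mRNA, by RT-PCR and capillary electrophoresis, above DMSO baseline.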

[4] = molecular target: Hepatocyte nuclear factor 4-alpha (Homo sapiens) (UniProt P41235); test: ATG_HNF4a_TRANS: Attagene TRANS-FACTORIAL HepG2 Assay for human Hepatocyte Nuclear Factor 4 alpha (HNF4a) (AID 2282982; active = hit-call score of the fitted dose curve at least 0.9, where 1 is the maximum); conditions: HepG2 HNF4a transactivation reporter, mRNA readout
Chain of Hepatocyte nuclear factor 4-alpha (Homo sapiens) (P41235 whole entry, looked up, the tested form may be a part): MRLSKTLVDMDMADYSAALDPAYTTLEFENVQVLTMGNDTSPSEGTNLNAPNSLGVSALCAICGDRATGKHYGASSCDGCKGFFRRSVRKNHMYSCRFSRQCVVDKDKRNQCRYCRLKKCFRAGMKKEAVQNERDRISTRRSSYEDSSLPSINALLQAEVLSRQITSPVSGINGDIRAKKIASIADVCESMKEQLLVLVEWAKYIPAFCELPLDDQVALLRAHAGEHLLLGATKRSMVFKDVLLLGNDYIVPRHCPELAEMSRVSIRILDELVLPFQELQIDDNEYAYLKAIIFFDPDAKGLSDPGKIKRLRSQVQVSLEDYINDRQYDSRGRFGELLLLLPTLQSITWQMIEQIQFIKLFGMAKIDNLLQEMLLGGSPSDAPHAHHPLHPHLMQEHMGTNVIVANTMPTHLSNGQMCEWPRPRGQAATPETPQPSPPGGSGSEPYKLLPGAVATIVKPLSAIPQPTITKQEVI
In short: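 Using HepG2 liver cells transfected with GAL4-UAS reporter units, chemical-induced mRNA increases were assessed after 24 hours. Fluorescent RT-PCR fragments were separated by capillary electrophoresis and compared with DMSO negative controls.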

[5] = ATG_M_06_TRANS: Attagene TRANS-FACTORIAL HepG2 Assay for M06 Transcription Factor (Internal Marker) (AID 2282983; active = hit-call score of the fitted dose curve at least 0.9, where 1 is the maximum); conditions: HepG2 Attagene TRANS M06 internal marker reporter
In short: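 mRNA levels of a reporter transcript, quantified as FAM fluorescence on capillary electrophoresis, served as readout. HepG2 cells expressing exogenous GAL4-chimera reporter constructs were exposed for 24 h. Gain of signal over DMSO was evaluated.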

[6] = ATG_M_32_TRANS: Attagene TRANS-FACTORIAL HepG2 Assay for M32 Transcription Factor (Internal Marker) (AID 2282984; active = hit-call score of the fitted dose curve at least 0.9, where 1 is the maximum); conditions: HepG2 Attagene TRANS M32 internal marker reporter
In short: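 Fluorescence-detected mRNA induction, HepG2 liver cells, 24 h after dosing. Multiple GAL4-UAS reporter units introduced by transient transfection; background-control endpoint analysed for gain of signal against DMSO.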

[7] = molecular target: Transcriptional activator Myb (Homo sapiens) (UniProt P10242); test: ATG_Myb_CIS: Attagene CIS-FACTORIAL HepG2 Assay for human Myeloblastosis (Myb) Proto-Oncogene Transcription Factor (AID 2282986); conditions: HepG2 Attagene CIS-FACTORIAL Myb reporter transcription; actives raise or lower the signal
Chain of Transcriptional activator Myb (Homo sapiens) (P10242 whole entry, looked up): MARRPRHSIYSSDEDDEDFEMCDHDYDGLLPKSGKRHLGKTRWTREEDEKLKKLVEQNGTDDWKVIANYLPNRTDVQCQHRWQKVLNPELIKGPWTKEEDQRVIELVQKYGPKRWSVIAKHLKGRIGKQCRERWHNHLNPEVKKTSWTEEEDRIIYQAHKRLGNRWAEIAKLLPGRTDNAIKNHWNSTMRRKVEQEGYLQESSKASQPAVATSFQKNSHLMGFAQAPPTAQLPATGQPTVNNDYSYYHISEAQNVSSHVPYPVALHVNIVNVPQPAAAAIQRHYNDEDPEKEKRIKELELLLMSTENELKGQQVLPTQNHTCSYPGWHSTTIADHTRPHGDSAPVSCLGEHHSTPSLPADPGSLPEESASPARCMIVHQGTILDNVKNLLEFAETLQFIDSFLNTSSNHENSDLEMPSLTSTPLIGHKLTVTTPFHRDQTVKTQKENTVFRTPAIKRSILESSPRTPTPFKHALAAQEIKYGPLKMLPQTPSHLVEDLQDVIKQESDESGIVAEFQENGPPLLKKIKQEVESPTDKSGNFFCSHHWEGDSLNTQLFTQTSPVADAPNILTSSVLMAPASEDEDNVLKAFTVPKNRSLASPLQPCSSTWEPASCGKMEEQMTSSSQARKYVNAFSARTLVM
In short: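 HepG2 cells were transiently transfected with cis-regulated multiple reporter transcription units reflecting endogenous Myb activity, then exposed to compound for 24 hours. Reporter mRNA was measured by RT-PCR with capillary electrophoresis; bidirectional fitting versus DMSO baseline.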

[8] = molecular target: Nuclear respiratory factor 1 (Homo sapiens) (UniProt Q16656); test: ATG_NRF1_CIS: Attagene CIS-FACTORIAL HepG2 Assay for human Nuclear Respiratory Factor 1 (NRF1) Orphan Gene (AID 2282987); conditions: HepG2 NRF1 cis-element reporter, Attagene multiplex; actives raise or lower the signal
Chain of Nuclear respiratory factor 1 (Homo sapiens) (Q16656 whole entry, looked up): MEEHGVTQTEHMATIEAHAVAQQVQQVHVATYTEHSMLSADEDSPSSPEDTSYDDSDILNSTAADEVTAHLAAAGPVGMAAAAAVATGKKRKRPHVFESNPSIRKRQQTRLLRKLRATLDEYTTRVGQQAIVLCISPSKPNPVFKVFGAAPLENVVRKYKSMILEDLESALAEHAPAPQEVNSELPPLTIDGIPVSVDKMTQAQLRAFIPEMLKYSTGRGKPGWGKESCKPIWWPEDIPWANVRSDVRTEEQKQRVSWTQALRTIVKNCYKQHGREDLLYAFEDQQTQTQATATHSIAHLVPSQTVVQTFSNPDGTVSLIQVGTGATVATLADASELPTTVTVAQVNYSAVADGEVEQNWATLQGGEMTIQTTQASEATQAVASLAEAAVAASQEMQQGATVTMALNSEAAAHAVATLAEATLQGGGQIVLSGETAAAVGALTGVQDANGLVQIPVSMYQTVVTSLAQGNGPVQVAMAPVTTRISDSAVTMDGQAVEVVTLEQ
In short: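 HepG2 cells transiently transfected with multiple reporter transcription units under cis-regulatory promoter control, so endogenous transcription-factor activity is read. After 24 h compound exposure, reporter mRNA quantified by RT-PCR, fluorescent labelling, HpaI digestion and capillary electrophoresis; bidirectional fitting versus DMSO.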

[9] = ATG_M_61_TRANS: Attagene TRANS-FACTORIAL HepG2 Assay for M61 Transcription Factor (Internal Marker) (AID 2282988); conditions: HepG2 Attagene TRANS M61 internal marker reporter
In short: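 Background-control reporter transcript, measured after 24 h chemical exposure of transiently transfected HepG2 cells carrying multiple GAL4-UAS reporter units. Read-out by RT-PCR with 6-FAM primer extension and capillary electrophoresis, gain of signal versus DMSO.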

[10] = ATG_NFI_CIS: Attagene CIS-FACTORIAL HepG2 Assay for human Nuclear Factor I (NFI) (AID 2282989); conditions: HepG2 cis-regulatory reporter, NFI response element transcription; actives raise or lower the signal
In short: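 Read-out: reporter mRNA via RT-PCR plus capillary electrophoresis with fluorescence detection. Transiently transfected HepG2 (endogenous TF activity on cis promoters), 24 h compound exposure; gain or loss of signal fitted against DMSO.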

[11] = molecular target: Myc proto-oncogene protein (Homo sapiens) (UniProt P01106); test: ATG_Myc_CIS: Attagene CIS-FACTORIAL HepG2 Assay for human Myelocytomatosis (Myc) Proto-Oncogene Transcription Factor (AID 2282990); conditions: HepG2, Attagene cis-reporter transcription factor activity; actives raise or lower the signal
Chain of Myc proto-oncogene protein (Homo sapiens) (P01106 whole entry, looked up): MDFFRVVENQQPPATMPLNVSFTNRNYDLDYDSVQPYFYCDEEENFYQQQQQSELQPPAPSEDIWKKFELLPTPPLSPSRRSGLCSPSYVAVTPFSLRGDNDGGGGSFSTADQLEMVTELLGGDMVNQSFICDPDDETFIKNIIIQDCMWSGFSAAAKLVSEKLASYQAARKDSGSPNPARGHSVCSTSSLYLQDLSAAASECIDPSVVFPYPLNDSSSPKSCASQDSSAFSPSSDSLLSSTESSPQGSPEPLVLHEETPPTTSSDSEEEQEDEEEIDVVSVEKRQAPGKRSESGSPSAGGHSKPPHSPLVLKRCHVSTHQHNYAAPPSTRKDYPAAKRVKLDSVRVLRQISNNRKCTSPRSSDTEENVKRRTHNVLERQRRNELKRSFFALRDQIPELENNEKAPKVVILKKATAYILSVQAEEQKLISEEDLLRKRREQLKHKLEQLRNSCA
In short: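 DMSO-normalised, bidirectionally fitted reporter mRNA signal. HepG2 cells transfected with cis reporter constructs, treated 24 h; transcripts detected by RT-PCR, 6-FAM primer extension and CE.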

[12] = ATG_NF_kB_CIS: Attagene CIS-FACTORIAL HepG2 Assay for human Nuclear Factor Kappa B (NF-kB) (AID 2282991); conditions: HepG2 Attagene cis-factorial NF-kB reporter mRNA; actives raise or lower the signal
In short: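 HepG2 cells transiently transfected with multiplexed cis-element reporter units measuring endogenous transcription factor activity; reporter mRNA read 24 h after dosing by RT-PCR, fluorescent labelling, HpaI digestion and capillary electrophoresis. Bidirectional fit against DMSO baseline.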

[13] = ATG_Oct_MLP_CIS: Attagene CIS-FACTORIAL HepG2 Assay for human Octamer-Binding Transcription Factor (Oct) (AID 2282993); conditions: HepG2 Attagene cis-factorial Oct reporter, mRNA; actives raise or lower the signal
In short: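 Read-out: reporter mRNA via RT-PCR plus capillary electrophoresis of 6-FAM-labelled fragments. Transiently transfected HepG2, 24 h exposure, endogenous TF activity on cis elements. Gain or loss of signal fitted relative to DMSO.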

[14] = molecular target: Cellular tumor antigen p53 (Homo sapiens) (UniProt P04637); test: ATG_p53_CIS: Attagene CIS-FACTORIAL HepG2 Assay for human p53 Transcription Factor (AID 2282994); conditions: HepG2 p53 cis-element reporter, Attagene mRNA; actives raise or lower the signal
Chain of Cellular tumor antigen p53 (Homo sapiens) (P04637 whole entry, looked up): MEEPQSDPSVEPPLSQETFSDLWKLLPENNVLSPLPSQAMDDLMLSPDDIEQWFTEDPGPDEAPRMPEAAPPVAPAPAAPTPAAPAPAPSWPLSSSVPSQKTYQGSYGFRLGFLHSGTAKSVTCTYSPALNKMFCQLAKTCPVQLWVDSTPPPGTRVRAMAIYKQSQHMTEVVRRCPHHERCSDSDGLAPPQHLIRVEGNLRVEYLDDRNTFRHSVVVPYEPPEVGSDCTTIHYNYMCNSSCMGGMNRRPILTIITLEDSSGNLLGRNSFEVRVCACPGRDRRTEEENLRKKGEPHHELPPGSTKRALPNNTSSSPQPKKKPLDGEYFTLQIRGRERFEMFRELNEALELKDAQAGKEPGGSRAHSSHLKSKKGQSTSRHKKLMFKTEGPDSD
In short: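 Endogenous p53 activity read in transiently transfected HepG2 from a cis-element-driven reporter transcript after 24 h exposure. RNA reverse-transcribed, PCR-amplified, fluorescently labelled and sized by capillary electrophoresis; gain or loss fitted against DMSO baseline.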

[15] = BSK_3C_TissueFactor: BioMAP Diversity Plus: 3C Assay for Tissue Factor Biomarker Activity (AID 2282997); conditions: BioMAP 3C HUVEC, tissue factor biomarker readout; actives raise or lower the signal
In short: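 Tissue Factor measured by ELISA, 24 h after treatment of primary HUVEC in the BioMAP 3C setting.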

[16] = BSK_3C_uPAR: BioMAP Diversity Plus: 3C Assay for Urokinase-type plasminogen activator receptor (uPAR) Biomarker Activity (AID 2282998); conditions: BioMAP 3C HUVEC, uPAR biomarker ELISA; actives raise or lower the signal
In short: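 HUVEC primary cells; 24 h post-dose; uPAR by ELISA; gain or loss of signal fitted bidirectionally vs DMSO baseline.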

[17] = BSK_3C_VCAM1: BioMAP Diversity Plus: 3C Assay for Vascular cell adhesion molecule 1 (VCAM1) Biomarker Activity (AID 2282999); conditions: BioMAP 3C HUVEC, VCAM1 ELISA, cytokine-stimulated; actives raise or lower the signal
In short: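 Vascular primary endothelium (human umbilical vein) was exposed to chemicals and assayed 24 h later. VCAM-1 levels came from ELISA, with DMSO serving as baseline for bidirectional fitting.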

[18] = BSK_4H_Eotaxin3: BioMAP Diversity Plus: 4H Assay for Eotaxin 3 Biomarker Activity (AID 2283000); conditions: primary human endothelial cells (HUVEC); actives raise or lower the signal
In short: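 Eotaxin-3 (CCL26) levels were measured by ELISA in HUVEC primary cultures 24 h post-dosing. Gain or loss of signal was fitted in both directions, with DMSO serving as baseline and negative control.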

[19] = ATG_NRF2_ARE_CIS: Attagene CIS-FACTORIAL HepG2 Assay for human Nuclear Factor Erythroid 2 Related Factor 2 (NFR2) response to Antioxidant Response Elements (ARE) (AID 2282992); conditions: HepG2 Attagene ARE/NRF2 reporter, transcription factor activity; actives raise or lower the signal
In short: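 Endogenous transcription factor activity read out as reporter transcript levels (RT-PCR plus capillary electrophoresis, fluorescence) in transiently transfected HepG2 cells. Measured at 24 h after dosing; gain or loss of signal fitted versus DMSO.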

[20] = molecular target: Nuclear receptor subfamily 4 group A member 2 (Homo sapiens) (UniProt P43354); test: ATG_NURR1_TRANS: Attagene TRANS-FACTORIAL HepG2 Assay for human Nuclear Receptor Related Protein 1 (NURR1) (AID 2282985; active = hit-call score of the fitted dose curve at least 0.9, where 1 is the maximum); conditions: HepG2 Attagene TRANS reporter, mRNA readout
Chain of Nuclear receptor subfamily 4 group A member 2 (Homo sapiens) (P43354 whole entry, looked up, the tested form may be a part): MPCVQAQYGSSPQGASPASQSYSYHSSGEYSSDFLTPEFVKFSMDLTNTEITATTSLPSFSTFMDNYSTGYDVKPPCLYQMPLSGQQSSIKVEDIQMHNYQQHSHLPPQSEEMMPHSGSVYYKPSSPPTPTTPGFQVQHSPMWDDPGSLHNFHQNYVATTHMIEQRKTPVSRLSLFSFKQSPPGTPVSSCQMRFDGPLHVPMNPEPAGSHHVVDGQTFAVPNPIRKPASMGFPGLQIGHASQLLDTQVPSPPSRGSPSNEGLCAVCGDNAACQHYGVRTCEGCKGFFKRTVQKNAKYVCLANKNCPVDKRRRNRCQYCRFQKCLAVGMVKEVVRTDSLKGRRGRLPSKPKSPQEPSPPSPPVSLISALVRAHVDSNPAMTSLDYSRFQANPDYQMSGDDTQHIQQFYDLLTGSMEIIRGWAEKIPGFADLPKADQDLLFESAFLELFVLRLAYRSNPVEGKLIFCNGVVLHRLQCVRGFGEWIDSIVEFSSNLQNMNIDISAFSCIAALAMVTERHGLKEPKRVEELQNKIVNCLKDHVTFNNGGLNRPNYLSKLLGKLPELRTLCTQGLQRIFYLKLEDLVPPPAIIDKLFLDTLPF
In short: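 Chimeric NR-Gal4 proteins were expressed in human HepG2 cells bearing GAL4-UAS reporter units, and induced reporter mRNA was quantified 24 h post-dosing by RT-PCR and capillary electrophoresis.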

Measured: AC50

CC(C)CCCCCCc1ccc(O)cc1
active: [1] 19.2 µM | [2] 11.1 µM | [3] 51.1 µM | [5] 50.3 µM | [6] 53.4 µM | [8] 15.7 µM | [10] 15.8 µM | [11] 15.4 µM | [12] 11.1 µM | [13] 17.4 µM and 17.1 µM | [14] 20.1 µM and 20.3 µM | [15] 9.54 µM | [16] 9.68 µM | [17] 7.98 µM | [18] 10.6 µM
inactive: [1] | [2] | [3] | [4] | [5] | [6] | [7] | [8] | [9] | [10] | [11] | [12] | [13] | [14]

CCCN(CCC)c1c([N+](=O)[O-])cc(C(F)(F)F)c(N)c1[N+](=O)[O-]
active: [12] 50 µM | [19] 5.51 µM | [13] 4.57 µM | [15] 36.5 µM | [16] 31.8 µM | [17] 30.8 µM | [18] 30.3 µM
not listed: [1] | [6] | [9] | [20]
inactive: all other assays above

OB(O)O
not listed: [5] | [9] | [11] | [12] | [20]
inactive: all other assays above

O=C(c1ccccc1)C1CCCCC1
not listed: [4] | [9] | [11] | [19]
inactive: all other assays above

COc1nc(C)nc(NC(=O)NS(=O)(=O)c2ccccc2OCCCl)n1
active: [2] 17.1 µM | [3] 25.6 µM
inactive: [1] | [3] | [4] | [5] | [7] | [8] | [10] | [11] | [12] | [13] | [14] | [15] | [16] | [17] | [18]

CC(=O)S[C@@H]1CC2=CC(=O)CC[C@]2(C)[C@H]2CC[C@@]3(C)[C@@H](CC[C@@]34CCC(=O)O4)[C@H]12
inactive: [2] | [3] | [4] | [5] | [6] | [7] | [8] | [10] | [13] | [14]
active: [13] 15 µM | [14] 27.6 µM [middle of 4 runs] | [15] 16.1 µM | [16] 27.8 µM | [17] 29.5 µM | [18] 36.5 µM

Oc1ccc(C(c2ccc(O)cc2)C(Cl)(Cl)Cl)cc1
active: [15] 36.4 µM | [16] 31.5 µM | [17] 30.3 µM | [18] 31.4 µM
not listed: [4] | [9] | [11] | [12] | [19] | [20]
inactive: all other assays above
